Molecules are shown by their SMILES. The campaign covered roughly 47,000 compounds. About 2,800 (6%) were called active. The sample holds actives, similar compounds and a random draw of the others, so the mix is not that of the screen. Cut-off read from the data, not from the text of the source: active = z-score above about 3 (passing the limit was not always enough); inactive = the rest.

The target of the assay is Endoribonuclease Dicer (Homo sapiens) (UniProt Q9UPY3). The assay can be described thus: inhibitors of Dicer pre-microRNA processing, primary screen, biochemical, cat-ELCCA, chemiluminescence (AID 1347074).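 Note: plate controls were vehicle for no effect and no enzyme for full effect; higher signal means more uncleaved substrate so more Dicer inhibition.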 The note with it: cat-ELCCA pre-miR-21 Dicer processing, at 25 µM, active compounds read high.
Endoribonuclease Dicer (Homo sapiens), sequence (Q9UPY3 whole entry, looked up): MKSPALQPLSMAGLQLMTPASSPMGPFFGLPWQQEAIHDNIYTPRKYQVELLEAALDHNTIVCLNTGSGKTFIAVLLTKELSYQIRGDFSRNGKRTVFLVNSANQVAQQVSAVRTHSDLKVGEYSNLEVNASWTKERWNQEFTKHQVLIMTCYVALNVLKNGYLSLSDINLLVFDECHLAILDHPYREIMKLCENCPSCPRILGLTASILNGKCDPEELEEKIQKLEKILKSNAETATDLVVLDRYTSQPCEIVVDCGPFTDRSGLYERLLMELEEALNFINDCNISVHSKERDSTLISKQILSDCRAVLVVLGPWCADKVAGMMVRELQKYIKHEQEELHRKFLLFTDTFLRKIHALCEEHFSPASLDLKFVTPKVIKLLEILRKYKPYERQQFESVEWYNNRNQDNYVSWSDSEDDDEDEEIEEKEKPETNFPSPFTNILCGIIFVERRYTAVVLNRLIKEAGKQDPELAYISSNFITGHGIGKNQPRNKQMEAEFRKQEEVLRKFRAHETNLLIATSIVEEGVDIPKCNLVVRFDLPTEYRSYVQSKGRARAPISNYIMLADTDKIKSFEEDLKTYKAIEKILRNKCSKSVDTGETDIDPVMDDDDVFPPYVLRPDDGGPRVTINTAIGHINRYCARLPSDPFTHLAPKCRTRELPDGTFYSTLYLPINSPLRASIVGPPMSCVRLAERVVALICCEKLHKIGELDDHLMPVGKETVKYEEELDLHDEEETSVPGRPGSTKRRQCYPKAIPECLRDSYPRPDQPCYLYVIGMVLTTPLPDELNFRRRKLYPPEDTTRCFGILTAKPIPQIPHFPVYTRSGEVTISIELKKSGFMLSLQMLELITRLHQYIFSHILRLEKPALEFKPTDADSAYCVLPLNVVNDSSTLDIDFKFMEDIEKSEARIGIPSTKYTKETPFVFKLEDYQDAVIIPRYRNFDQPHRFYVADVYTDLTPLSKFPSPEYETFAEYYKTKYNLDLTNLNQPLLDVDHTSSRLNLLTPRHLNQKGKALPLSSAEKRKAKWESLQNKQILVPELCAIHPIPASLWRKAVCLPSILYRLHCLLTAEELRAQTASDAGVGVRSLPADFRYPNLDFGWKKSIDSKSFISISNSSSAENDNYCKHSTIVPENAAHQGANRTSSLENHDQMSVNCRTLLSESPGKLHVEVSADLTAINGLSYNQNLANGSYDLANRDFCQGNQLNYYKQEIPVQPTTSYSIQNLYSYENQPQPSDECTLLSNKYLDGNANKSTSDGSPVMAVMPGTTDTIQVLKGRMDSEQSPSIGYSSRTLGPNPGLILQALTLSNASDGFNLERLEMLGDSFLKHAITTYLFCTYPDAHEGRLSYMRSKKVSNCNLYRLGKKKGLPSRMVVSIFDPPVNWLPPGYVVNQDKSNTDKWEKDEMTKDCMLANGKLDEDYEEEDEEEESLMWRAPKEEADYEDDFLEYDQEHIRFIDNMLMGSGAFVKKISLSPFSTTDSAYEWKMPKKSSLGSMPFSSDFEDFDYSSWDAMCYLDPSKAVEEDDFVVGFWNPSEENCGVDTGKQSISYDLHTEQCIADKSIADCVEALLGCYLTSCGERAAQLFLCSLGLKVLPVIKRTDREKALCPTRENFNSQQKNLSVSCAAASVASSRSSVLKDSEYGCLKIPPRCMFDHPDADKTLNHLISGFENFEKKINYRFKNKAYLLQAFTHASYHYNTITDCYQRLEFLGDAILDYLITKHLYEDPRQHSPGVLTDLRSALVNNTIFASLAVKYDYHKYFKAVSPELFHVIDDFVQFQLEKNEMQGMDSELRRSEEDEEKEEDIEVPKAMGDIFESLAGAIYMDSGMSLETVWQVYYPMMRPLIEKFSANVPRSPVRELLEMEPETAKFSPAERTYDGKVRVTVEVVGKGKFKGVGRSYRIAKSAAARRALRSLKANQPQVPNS
`Cn1c(SCC(=O)Nc2cccc(C(F)(F)F)c2)nnc1SCC(=O)Nc1cccc(C(F)(F)F)c1`: the z-score is -0.05 (inactive). For `Cc1onc(-c2ccccc2Cl)c1C(=O)OCC(=O)c1ccccc1`, the z-score was 4.29 (active). Consider `Cc1cc(C)c2c(c1)C(=O)C(c1cc(=O)c3ccccc3[nH]1)C2=O` (stereo not drawn), for which the z-score was 1.92 (inactive). For `O=C(O)c1ccc(NS(=O)(=O)c2cccc3nsnc23)cc1`, the z-score was 1.86 (inactive). With `COc1ccc(Cc2nc(-c3ccc(OC)cc3)no2)cc1`, the z-score was 0.51 (inactive).

With `Cc1[nH]nc2c1C(c1ccccc1Cl)C(C#N)=C(N)O2` (stereo not drawn), the z-score was -1.03 (inactive). On to `CCCC1CCc2c(sc(NC(=O)COc3ccc(Cl)cc3)c2C(N)=O)C1` (stereo not drawn), for which the z-score is -0.31 (inactive). With `COc1cc(OC)cc(-c2nc(-c3ccc(-c4ccccc4)nc3OC)no2)c1`, the z-score was 1.1 (inactive). In the case of `CCOc1ccccc1C1Nc2c(C)cccc2-c2cc(C)nn21` (stereo not drawn), the z-score was 4.42 (active). Consider `O=C(CC1(O)C(=O)N(CCc2ccccc2)c2ccccc21)c1cccc(-n2cccc2)c1` (stereo not drawn), for which the z-score was -0.51 (inactive). For `O=C1/C(=C/c2cc(Br)cs2)Cc2ccccc21`, the z-score is -0.91 (inactive).

With `CCOC(=O)c1cc(Sc2ccccc2)cc(C(=O)OCC)n1`, the z-score is -0.71 (inactive). For the compound `COC(=O)C(C)N(C#N)c1nc(N(C)C)nc(N(C)C)n1` (stereo not drawn), the z-score was 5.93 (active). For `COc1ccccc1-c1coc2cc(OC(=O)c3ccccc3Cl)ccc2c1=O`, the z-score was 0.93 (inactive). As to `CCCNC(=O)NNC(=O)Cn1nnc(N2CCOCC2)n1`, the z-score was 11.9 (inactive). As to `COc1cc(CN(Cc2ccccc2)C(=S)Nc2c(C)cccc2C)cc(OC)c1OC`, the z-score was 1.24 (inactive). As to `CC1=CC(C)(C)N(C(=O)NC2CCCCC2)c2ccc(C)cc21`, the z-score is -5.39 (inactive). On to `CCN1C(=O)C2(/C(=C(/O)c3ccccc3)C(=O)C(=O)N2CCCOC)c2ccccc21` (stereo not drawn), for which the z-score was 3.53 (active). With `CC(C)=Cc1nc2cccc(F)c2c(=O)o1`, the z-score was 0.25 (inactive). Turning to `COc1cc(C(=O)NCC2CCCO2)c(OC)cc1C(=O)NCC1CCCO1` (stereo not drawn), the z-score is 1.74 (inactive). Consider `CCCC1=NN(c2ccc(S(N)(=O)=O)cc2)C(=O)C1`, for which the z-score was -4.3 (inactive). `COc1ccc(-c2c(-c3ccccc3)oc3ncnc(N)c23)cc1`: the z-score was 4.1 (active). Take `CCCc1ccc(C(=O)NNc2ccc(C)cc2C)cc1`: the z-score is 4.39 (active). As to `N#C/C(=C\N1CCc2ccccc21)C(=O)c1cccc(C(F)(F)F)c1`, the z-score is -2.08 (inactive). `Cc1ccc(N=C2SC3(CC3)C(=O)N2c2ccc(C)cc2)cc1`: the z-score was 0.49 (inactive). In the case of `COc1ccc(N2CCN(Cc3nc4c(c(=O)n(C)c(=O)n4C)n3CC(=O)C(C)(C)C)CC2)cc1` it was -2.02 (inactive). On to `O=C(CN1C(=O)c2ccccc2S1(=O)=O)NC1CCCCC1`, for which the z-score was 1.13 (inactive). Consider `CC1=C(C(=O)Nc2ccccc2)C(c2cccs2)C(C#N)=C(SCC(=O)O)N1` (stereo not drawn), for which the z-score is 0.54 (inactive). The result for `CC(C)NC(=S)N/N=C/c1ccn[nH]1` reads 3.01 (active); that for `Cc1cc(-c2ccccc2)n2nc(-c3ccccc3)cc2n1`, 0.87 (inactive). Regarding `FC(F)(F)c1cc(Cl)c2ncc(-c3ccc(Cl)c(Cl)c3)nc2c1`, the z-score was 1.2 (inactive). As to `CCCCN1C(=O)C(c2c(C)[nH]n(-c3ccccc3)c2=O)(C(F)(F)F)C2=C1CC(C)(C)CC2=O` (stereo not drawn), the z-score is -2.96 (inactive). For `COC(=O)c1ccccc1-c1c2ccc(=O)cc-2oc2cc(O)ccc12`, the z-score was 7.57 (active). Take `CC(C)c1cc(C(C)C)c(S(=O)(=O)NCc2cccnc2)c(C(C)C)c1`: the z-score is -0.34 (inactive). In the case of `OCC(O)Cn1c2ccccc2c2ccccc21` (stereo not drawn), the z-score is -0.45 (inactive). With `CN(C)CCN1C(=O)C(=O)/C(=C(/O)c2ccc(F)cc2)C1c1cccs1` (stereo not drawn), the z-score is 1.06 (inactive).

For `Cc1cc(C)c2c(c1)-c1cc(C)nn1C(c1ccc(O)cc1)N2` (stereo not drawn), the z-score was 2.1 (inactive). As to `COc1cccc(C2Nc3cccc4cccc(c34)N2)c1OC`, the z-score was 3.14 (active). In the case of `CSC(=Nc1ccccc1C(F)(F)F)N1CCCC1`, the z-score is 1.69 (inactive). As for `CC(C)N1CNc2nc3ccccc3n2C1`, the z-score is 1.6 (inactive).

As for `O=[N+]([O-])c1ccc(CC(O)N2CCN(c3nc4ccc(Cl)cc4s3)CC2)cc1` (stereo not drawn), the z-score was -0.91 (inactive). Consider `COc1cc(C)c(Cl)cc1S(=O)(=O)n1ccnc1`, for which the z-score was -0.35 (inactive). With `Oc1c(Cl)cc(Cl)c(Cl)c1Cc1c(O)c(Cl)cc(Cl)c1Cl`, the z-score was 13.8 (active). Regarding `O=C1C=C(NNc2ccccc2)CCC1`, the z-score was 3.26 (active). Regarding `CCOc1cc(C)c(S(=O)(=O)NCc2ccccn2)cc1C`, the z-score is 0.63 (inactive). In the case of `COC(=O)c1scc(C)c1NC(=O)C1=Cc2cc(Cl)ccc2OC1`, the z-score was -0.31 (inactive). In the case of `CC(C)OC(=O)C1C(=O)CC(C)(O)C(C(=O)OC(C)C)C1c1ccc(O)cc1` (stereo not drawn), the z-score was -0.2 (inactive). Consider `CCCN1C(=O)C2(/C(=C(/O)c3ccc(F)cc3)C(=O)C(=O)N2CCCN(C)C)c2ccccc21` (stereo not drawn), for which the z-score was -0.34 (inactive). Regarding `Cc1cccc(Nc2nc(-c3ccccc3)cs2)n1`, the z-score is 3.09 (active). For `C1=CC2CC1CC2CN1CCN(Cc2c[nH]c3ccccc23)CC1` (stereo not drawn), the z-score was 4.79 (active).

For `O=C(CSc1ncnc2c1sc1nc(N3CCOCC3)c3c(c12)CCCC3)N1CCCCC1`, the z-score is -0.18 (inactive). Regarding `CC1(C)CC2(CC(C)(c3csc(Nc4ccccc4)n3)OC2=O)C(=O)O1` (stereo not drawn), the z-score was 1.11 (inactive). In the case of `O=C1c2ccc3c4c(ccc(c24)C(=O)N1c1ccccc1)C(=O)N(c1ccccc1)C3=O`, the z-score was -0.71 (inactive).

As to `COc1ccc(-c2noc(-c3ccc(Cl)cc3)n2)cc1OC1CCCC1`, the z-score is -0.55 (inactive). In the case of `Cc1oc2ccc(NS(=O)(=O)c3ccc4c5c(cccc35)C(=O)N4)cc2c1C(=O)OC(C)C` it was 2.44 (inactive); in that of `CC(C(=O)N1CCCC1)N1c2cccc3cccc(c23)S1(=O)=O` (stereo not drawn), -0.76 (inactive); in that of `O=C(CSc1nc2ccccc2nc1N1CCOCC1)Nc1ccccc1`, 1.99 (inactive). On to `Nc1cc(=O)[nH]c(SCC(=O)Nc2ccccc2F)n1`, for which the z-score was 1.47 (inactive).

`CCn1c(CN2C(=O)CSc3ccccc32)n[nH]c1=S`: the z-score was 0.75 (inactive).

`CCOC(=O)c1sc(SC)c2c1-c1ccccc1N(C)S2(=O)=O`: the z-score was -1.61 (inactive). In the case of `N#C/C(=C\N1CCOCC1)S(=O)(=O)Cc1ccc(Cl)cc1` it was -1.52 (inactive); in that of `CC(C)(C)c1cc(N/C=C/c2nnnn2-c2ccccc2)no1`, -0.3 (inactive); in that of `c1coc(CNc2ncnc3ccccc23)c1`, -1.16 (inactive).
